Bioassay records: PubChem, National Center for Advancing Translational Sciences (NCATS)
Rows were chosen to be rich in hits. Some 19% of all compounds tested hit in one or more screens of this group.
ASM inhibitor: Inhibitors of Secretory Acid Sphingomyelinase (S-ASM): qHTS | Sphingomyelin phosphodiesterase (Homo sapiens), P17405 | actives 0.006% (n = 340,000) | AID 504937, 2011 | Potency, µM (titrated, usually from 57.5 µM), inactives show at the highest dose activity change, negative = inhibition, usual class: inhibitors | placental ASM, HMU-PC fluorogenic substrate, 60 min; further: potency means the concentration at half of the fitted maximal effect
Target sequence (P17405 47-631 limits assumed): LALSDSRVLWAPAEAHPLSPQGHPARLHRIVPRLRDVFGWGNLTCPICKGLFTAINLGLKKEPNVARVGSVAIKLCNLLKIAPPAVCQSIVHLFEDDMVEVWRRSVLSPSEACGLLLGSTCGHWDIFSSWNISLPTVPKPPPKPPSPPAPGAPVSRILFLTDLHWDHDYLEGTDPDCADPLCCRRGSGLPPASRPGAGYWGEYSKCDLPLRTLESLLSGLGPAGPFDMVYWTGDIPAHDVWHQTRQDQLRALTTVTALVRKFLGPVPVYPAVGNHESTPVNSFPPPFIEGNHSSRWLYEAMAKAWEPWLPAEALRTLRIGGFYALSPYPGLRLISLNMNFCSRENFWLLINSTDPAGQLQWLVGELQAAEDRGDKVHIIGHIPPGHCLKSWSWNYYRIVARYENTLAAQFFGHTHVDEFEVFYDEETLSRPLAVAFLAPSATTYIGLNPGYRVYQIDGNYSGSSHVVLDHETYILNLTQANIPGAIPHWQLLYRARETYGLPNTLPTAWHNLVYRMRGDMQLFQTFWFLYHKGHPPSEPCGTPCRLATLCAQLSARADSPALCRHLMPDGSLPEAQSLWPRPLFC
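Human placenta-derived ASM enzyme was preincubated with compound for 10 minutes at room temperature, then given fluorogenic substrate HMU-PC0 (9 uM final) for 60 minutes at 37 °C; a pH 10 stop preceded fluorescence reading at Ex 386/Em 447 nm.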
TGFb SMAD3 inh: qHTS for Inhibitors of TGF-b; actives 1.2% (n = 410,000); HepG2 CAGA-GFP TGF-b/SMAD3 reporter, GFP fluorescence, 18 h; TGF-beta stimulated, 500 pg/mL final; Potency, µM (highest dose often 46.1 µM), without a hit: top-dose activity, negative = inhibition, hits mostly inhibitors; AID 588855, 2011; further: potency means the concentration at half of the fitted maximal effect; on the % scale 0 is the no-effect control and ±100 the full control effect; nearly all actives have a fitted effect of over 65% in size
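HEPG2 CAGA-GFP cells (1000/well, DMEM with 1% FBS) were pre-incubated 2 h at 37 degrees C, given compound by pin tool, then stimulated with TGF-beta at 500 pg/mL final for 18 h before per-cell GFP fluorescence imaging.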
DT40 TDP1 no CPT: qHTS for Inhibitors of human tyrosyl-DNA phosphodiesterase 1 (TDP1): qHTS in cells in absence of CPT. Potency, µM (series often up to 46.2 µM), inactives show at the top dose activity change, negative = growth inhibition, most hits filed as inhibitors. actives 15% (n = 420,000). DT40 Tdp1-/- hTDP1 cells, no CPT, ATP luminescence, 48 h; further: potency means the concentration at half of the fitted maximal effect; on the % scale 0 is the no-effect control and ±100 the full control effect; nearly all actives have a fitted effect of over 55% in size
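Luminescent ATP content (CellTiter-Glo) served as the growth readout. Knockout chicken DT40 cells expressing human TDP1 were exposed to compounds without camptothecin for a minimum 48 hr at 37 °C.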
HepG2 viability: qHTS for Inhibitors of TGF-b: Cytotox Counterscreen. actives 0.76% (n = 410,000). HepG2 CAGA-GFP viability, ATP luminescence, 18 h. Potency, µM (top dose mostly 46.1 µM), without a hit: at the top dose activity change, negative = cytotoxicity, actives largely listed as cytotoxic; further: potency means the concentration at half of the fitted maximal effect
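CellTiter-Glo luminescence gave cytotoxicity after 18 hours at 37 degrees C. The cells were HepG2 CAGA-GFP in 1% FBS DMEM, stimulated with 500 pg/mL TGF-beta after compound addition. %Activity was normalised to no-cell wells (complete cell-killing) and DMSO (no toxicity), and curves were fitted and classified.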
IL1B secr inh: qHTS for Inhibitors of Inflammasome Signaling: IL-1-beta AlphaLISA Primary Screen; THP-1 LPS/ATP IL-1B secretion, AlphaLISA, 16 h; active compounds read low; activity change, % at 57.5 µM; actives 4.7% (n = 360,000); AID 743279, 2014; in the data active means activity change below about -50%; inconclusive means mostly about -30% to -49%; further: on the % scale 0 is the no-effect control and ±100 the full control effect
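THP-1 cells pretreated 1 hr with compounds (up to 57.5 uM final), then stimulated with LPS (250 ng/mL final) plus ATP (1.25 mM final); secreted IL-1B measured by AlphaLISA after 16 hr, decreased signal indicating inhibition.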
TDP1 cell CPT: qHTS for Inhibitors of human tyrosyl-DNA phosphodiesterase 1 (TDP1): qHTS in cells in presence of CPT; chicken DT40 Tdp1-/-;hTDP1 cells + 20 nM CPT, ATP luminescence, 48 h; Potency, µM (doses to about 46.2 µM), without a hit: at the top dose activity change, negative = growth inhibition, usual class: inhibitors; actives 12% (n = 420,000); AID 686979, 2013; further: potency means the concentration at half of the fitted maximal effect; on the % scale 0 is the no-effect control and ±100 the full control effect; nearly all actives have a fitted effect of over 55% in size
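Chicken DT40 Tdp1-/- cells complemented with human TDP1, 400 cells/well, exposed to compounds plus 20 nM camptothecin for at least 48 h at 37 C; viability read as ATP content by CellTiter-Glo luminescence.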
The depositor's hits bear a star; [ ] = another dose, or the depositor's remark. Unless noted, the call rests on the fitted dose curve; in most records, active means well fitted curve in the direction sought with a large enough effect; inconclusive means small, poorly fitted or top-dose-only effect, or another doubt; inactive means no such curve, though single readings can be large; an effect the other way counts as inactive or inconclusive.

`Cc1cccc(-c2nc3ccccc3c(=O)[nH]2)c1` gave ASM inhibitor -2%, TGFb SMAD3 inh 1%, DT40 TDP1 no CPT -23%, HepG2 viability 6%, IL1B secr inh 0 and TDP1 cell CPT 4%.
Screening CN(C)CCCn1c(SCC(=O)N2c3ccccc3Sc3ccccc32)nc2ccccc2c1=O returned ASM inhibitor -19%, TGFb SMAD3 inh -21%, DT40 TDP1 no CPT 23µM*, HepG2 viability 10µM*, IL1B secr inh -102* and TDP1 cell CPT inconclusive.
O=C(O)c1nc2nc(Cl)c(Cl)nc2[nH]1 was read as ASM inhibitor 4%, TGFb SMAD3 inh -23%, DT40 TDP1 no CPT -12%, HepG2 viability -6%, IL1B secr inh 52 and TDP1 cell CPT -5%.
`CCOc1ccc(NC(=O)CN2CCN(CC(=O)Nc3cccc(F)c3)CC2)cc1` gave ASM inhibitor 0%, TGFb SMAD3 inh -19%, DT40 TDP1 no CPT -22%, HepG2 viability 8%, IL1B secr inh 14 and TDP1 cell CPT inconclusive.
For C[C@@H]1CN([C@H](C)CO)C(=O)CCCn2nncc2CO[C@@H]1CN(C)S(=O)(=O)c1cccs1 the results were TGFb SMAD3 inh 3%, DT40 TDP1 no CPT -8%, HepG2 viability -24%, IL1B secr inh -4 and TDP1 cell CPT -6%.
For CCC(C)NC(=O)C1c2ccccc2C(=O)N1Cc1ccc(F)cc1 (stereo unspecified) the results were ASM inhibitor 3%, TGFb SMAD3 inh 0%, DT40 TDP1 no CPT 2%, HepG2 viability -1%, IL1B secr inh -5 and TDP1 cell CPT -2%.
`COc1ccc(OC)c(CN2CCOc3ccc(C(O)c4cccnc4)cc3C2)c1` (stereo unspecified) gave DT40 TDP1 no CPT -29% and TDP1 cell CPT 10%[9.04 µM].
Cc1ccc(NC(=O)CNCC2CCCCC2)cc1S(=O)(=O)N(C)C was read as ASM inhibitor 0%, TGFb SMAD3 inh inconclusive, DT40 TDP1 no CPT inconclusive, HepG2 viability -31%, IL1B secr inh -23 and TDP1 cell CPT 16µM*.
CC12CCC(=O)N1C(C(=O)Nc1nc3ccc(Cl)cc3s1)CS2 (stereo unspecified) was read as ASM inhibitor -4%, TGFb SMAD3 inh -26%, DT40 TDP1 no CPT inconclusive, HepG2 viability -22%, IL1B secr inh -84* and TDP1 cell CPT 4%.
For C=CCNCc1ccc(C(=O)NCCCCCCC)cc1[N+](=O)[O-] the results were ASM inhibitor -9%, TGFb SMAD3 inh -13%, DT40 TDP1 no CPT 18µM*, HepG2 viability -19%, IL1B secr inh -2 and TDP1 cell CPT inconclusive.
Screening CC(C)N(C(=O)COC(=O)CNS(=O)(=O)c1ccccc1F)c1ccccc1 returned ASM inhibitor 1%, TGFb SMAD3 inh -12%, DT40 TDP1 no CPT -1%, HepG2 viability -1%, IL1B secr inh 0 and TDP1 cell CPT -1%.
Screening CCc1ccc(C(=O)NC(C(=O)NCC2CCCO2)C(C)C)cc1 (stereo unspecified) returned ASM inhibitor 3%, TGFb SMAD3 inh -13%, DT40 TDP1 no CPT inconclusive, HepG2 viability -3%, IL1B secr inh -4 and TDP1 cell CPT 19%.
O=C(Nc1ccccc1C(=O)O)c1cccc(S(=O)(=O)N2CCCC2)c1 was read as TGFb SMAD3 inh -14%, DT40 TDP1 no CPT -18%, HepG2 viability 3% and TDP1 cell CPT -16%.
Screening O=C1Nc2cccnc2N(C(=O)CCl)c2ccccc21 returned ASM inhibitor 0%, TGFb SMAD3 inh inconclusive, DT40 TDP1 no CPT 2.6µM*, HepG2 viability -74%, IL1B secr inh -96* and TDP1 cell CPT 3.3µM*.
For Cc1cccc(N2CCN(C(=O)CSc3ccsc3[N+](=O)[O-])CC2C)c1 (stereo unspecified) the results were ASM inhibitor -4%, TGFb SMAD3 inh -6%, DT40 TDP1 no CPT inconclusive, HepG2 viability -31%, IL1B secr inh -73* and TDP1 cell CPT -1%.
`Cc1c(C(=O)N2CC(C)OC(C)C2)sc2nc(-c3ccc(F)cc3)cn12` (stereo unspecified) gave ASM inhibitor 1%, TGFb SMAD3 inh 8%, DT40 TDP1 no CPT 18µM*, HepG2 viability 17%, IL1B secr inh 19 and TDP1 cell CPT inconclusive.
For CCOc1ccc2nc(N(Cc3cccnc3)C(=O)c3ccco3)sc2c1 the results were TGFb SMAD3 inh 1%, DT40 TDP1 no CPT -13%, HepG2 viability -10% and TDP1 cell CPT -8%.
CCOc1ccc(NC(=O)C(Cc2ccccc2)N2C(=O)c3cccc4cccc(c34)C2=O)cc1 (stereo unspecified) was read as ASM inhibitor -1%, TGFb SMAD3 inh 0%, DT40 TDP1 no CPT 8.2µM*, HepG2 viability -9%, IL1B secr inh 93 and TDP1 cell CPT 12µM*.
`C#CCn1cc(/C=N/Nc2nc3ccccc3[nH]2)c2ccccc21` gave ASM inhibitor -21%, TGFb SMAD3 inh inconclusive, DT40 TDP1 no CPT inconclusive, HepG2 viability -5%, IL1B secr inh -92* and TDP1 cell CPT inconclusive.
`CCOC(=O)c1cnc2ccccc2c1NCCc1ccc(OC)c(OC)c1` gave ASM inhibitor 7%, TGFb SMAD3 inh inconclusive, DT40 TDP1 no CPT 10µM*, HepG2 viability -47%, IL1B secr inh -14 and TDP1 cell CPT 16µM*.
`CCc1ccc(Sc2cc(C(=O)NCc3cccc(OC)c3)c3ccccc3n2)cc1` gave TGFb SMAD3 inh -3%, DT40 TDP1 no CPT inconclusive, HepG2 viability -11% and TDP1 cell CPT 16µM*.
For CC(SC(C)C(=O)NN=Cc1cccc(F)c1)C(=O)NN=Cc1cccc(F)c1 (stereo unspecified) the results were ASM inhibitor -1%, TGFb SMAD3 inh 13%, DT40 TDP1 no CPT inconclusive, HepG2 viability 1%, IL1B secr inh 16 and TDP1 cell CPT inconclusive.
Cc1ccc(S(=O)(=O)N2[C@H](CC(=O)c3ccccc3)OC[C@@H]2C)cc1 was read as DT40 TDP1 no CPT inconclusive, IL1B secr inh 28 and TDP1 cell CPT inconclusive.
